From publication PMC7862700, “An all-to-all approach to the identification of sequence-specific readers for epigenetic DNA modifications on cytosine”

Key:
Assay in all cases: DAPPL (digital affinity profiling via proximity ligation, sequencing); 10 mM Tris-HCl pH 7.5, 50 mM NaCl, 1 mM DTT, 4% glycerol, room temperature, 30 min; GST-TFs on glutathione beads, 16-mer random dsDNA library, 0.1% formaldehyde crosslink after washing; high values mean tight binding
Conditions in all cases: protein: recombinant; tags: N-terminal GST; dsDNA, one strand shown
[1] = target: T1, FLI1 (Homo sapiens, UniProt Q01543 1-452)
T1 sequence: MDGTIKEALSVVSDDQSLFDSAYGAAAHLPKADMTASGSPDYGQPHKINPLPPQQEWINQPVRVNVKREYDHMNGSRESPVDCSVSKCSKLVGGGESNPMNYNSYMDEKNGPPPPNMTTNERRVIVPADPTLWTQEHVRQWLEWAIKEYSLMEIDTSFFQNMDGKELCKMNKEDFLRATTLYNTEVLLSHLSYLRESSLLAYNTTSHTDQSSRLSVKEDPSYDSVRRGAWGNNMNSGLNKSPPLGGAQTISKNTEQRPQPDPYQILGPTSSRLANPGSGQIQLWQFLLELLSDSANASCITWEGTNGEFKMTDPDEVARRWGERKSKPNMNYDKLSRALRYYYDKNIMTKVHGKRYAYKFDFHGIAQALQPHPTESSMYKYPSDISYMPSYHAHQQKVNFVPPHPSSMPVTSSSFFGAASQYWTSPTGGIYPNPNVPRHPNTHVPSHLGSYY
How it was run: (§1)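 Binding signal is defined as a hexamer's read frequency for one factor over its frequency for the tag-only sample. To obtain reads, GST-fused human transcription factors were expressed in yeast, captured on glutathione beads, barcoded with DNA and pooled with that sample. Pools met 200 nmole of a 16-mer random double-stranded DNA library in Tris/NaCl/DTT/glycerol buffer for 30 min at room temperature before washing, 0.1% formaldehyde crosslinking, proximity ligation (BsaI/T4 ligase, 1 h, 37 °C), PCR and Illumina NextSeq500 sequencing.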

[2] = target: T2, ELK1 (Homo sapiens, UniProt P19419 1-428)
T2 sequence: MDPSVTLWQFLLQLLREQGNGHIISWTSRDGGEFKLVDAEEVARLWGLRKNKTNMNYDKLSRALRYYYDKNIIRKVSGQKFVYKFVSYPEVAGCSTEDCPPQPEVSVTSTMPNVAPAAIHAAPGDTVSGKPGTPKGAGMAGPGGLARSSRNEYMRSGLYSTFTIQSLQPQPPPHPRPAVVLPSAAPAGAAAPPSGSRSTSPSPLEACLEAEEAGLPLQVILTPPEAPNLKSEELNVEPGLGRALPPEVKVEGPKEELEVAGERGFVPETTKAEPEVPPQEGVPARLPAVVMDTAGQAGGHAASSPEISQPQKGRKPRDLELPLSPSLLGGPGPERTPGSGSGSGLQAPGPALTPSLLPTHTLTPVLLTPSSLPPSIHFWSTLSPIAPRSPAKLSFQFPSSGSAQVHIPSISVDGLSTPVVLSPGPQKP
How it was run: as §1

[3] = target: T3, GABPA (Homo sapiens, UniProt Q06546 1-454)
T3 sequence: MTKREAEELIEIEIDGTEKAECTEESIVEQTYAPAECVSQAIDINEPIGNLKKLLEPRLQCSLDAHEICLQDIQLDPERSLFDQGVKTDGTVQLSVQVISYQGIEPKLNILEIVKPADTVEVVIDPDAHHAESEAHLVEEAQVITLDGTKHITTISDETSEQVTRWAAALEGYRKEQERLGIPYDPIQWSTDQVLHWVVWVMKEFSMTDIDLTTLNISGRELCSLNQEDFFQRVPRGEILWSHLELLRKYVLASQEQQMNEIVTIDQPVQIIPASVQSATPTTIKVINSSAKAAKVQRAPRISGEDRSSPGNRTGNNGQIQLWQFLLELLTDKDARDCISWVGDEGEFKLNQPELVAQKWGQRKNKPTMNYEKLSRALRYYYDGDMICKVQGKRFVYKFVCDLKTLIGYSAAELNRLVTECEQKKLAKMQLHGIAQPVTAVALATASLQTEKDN
How it was run: as §1

[4] = target: ELF1 (Homo sapiens, UniProt P32519 1-619)
Sequence of ELF1 (P32519 whole entry): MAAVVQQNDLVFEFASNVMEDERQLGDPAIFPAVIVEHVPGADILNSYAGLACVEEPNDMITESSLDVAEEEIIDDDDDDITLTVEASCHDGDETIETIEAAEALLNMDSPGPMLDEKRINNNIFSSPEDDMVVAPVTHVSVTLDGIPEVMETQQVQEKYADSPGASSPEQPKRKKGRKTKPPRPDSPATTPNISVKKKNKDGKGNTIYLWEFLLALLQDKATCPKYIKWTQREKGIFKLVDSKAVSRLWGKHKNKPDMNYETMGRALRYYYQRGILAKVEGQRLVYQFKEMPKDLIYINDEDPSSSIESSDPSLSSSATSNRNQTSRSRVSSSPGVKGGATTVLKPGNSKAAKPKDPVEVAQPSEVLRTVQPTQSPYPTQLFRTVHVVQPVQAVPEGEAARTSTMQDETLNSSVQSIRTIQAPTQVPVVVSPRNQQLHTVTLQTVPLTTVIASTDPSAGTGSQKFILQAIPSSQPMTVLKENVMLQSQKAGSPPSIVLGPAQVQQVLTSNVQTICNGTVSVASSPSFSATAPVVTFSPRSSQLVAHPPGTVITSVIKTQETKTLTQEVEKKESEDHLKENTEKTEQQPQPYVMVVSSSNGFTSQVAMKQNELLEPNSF
How it was run: as §1

[5] = target: T4, EHF (Homo sapiens, UniProt Q9NZC4 1-300)
T4 sequence: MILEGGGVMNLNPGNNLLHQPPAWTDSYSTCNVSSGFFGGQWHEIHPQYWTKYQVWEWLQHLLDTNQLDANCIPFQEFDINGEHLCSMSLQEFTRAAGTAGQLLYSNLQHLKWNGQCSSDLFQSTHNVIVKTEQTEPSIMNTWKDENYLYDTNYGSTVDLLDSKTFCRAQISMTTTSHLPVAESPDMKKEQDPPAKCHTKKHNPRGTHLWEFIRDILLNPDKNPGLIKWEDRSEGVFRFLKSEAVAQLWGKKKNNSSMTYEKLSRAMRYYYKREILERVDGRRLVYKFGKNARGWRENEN
How it was run: as §1

[6] = target: SPIB (Homo sapiens, UniProt Q01892 1-262)
Sequence of SPIB (Q01892 whole entry): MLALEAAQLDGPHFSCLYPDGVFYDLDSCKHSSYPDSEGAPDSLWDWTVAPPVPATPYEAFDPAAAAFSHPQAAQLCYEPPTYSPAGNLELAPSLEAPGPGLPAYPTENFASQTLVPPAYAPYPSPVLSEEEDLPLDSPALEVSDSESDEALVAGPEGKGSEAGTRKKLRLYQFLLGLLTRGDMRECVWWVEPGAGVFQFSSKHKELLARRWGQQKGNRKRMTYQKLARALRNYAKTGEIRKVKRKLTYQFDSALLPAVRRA
How it was run: as §1

[7] = target: T5, ETV2 (Homo sapiens, UniProt O00321 1-342)
T5 sequence: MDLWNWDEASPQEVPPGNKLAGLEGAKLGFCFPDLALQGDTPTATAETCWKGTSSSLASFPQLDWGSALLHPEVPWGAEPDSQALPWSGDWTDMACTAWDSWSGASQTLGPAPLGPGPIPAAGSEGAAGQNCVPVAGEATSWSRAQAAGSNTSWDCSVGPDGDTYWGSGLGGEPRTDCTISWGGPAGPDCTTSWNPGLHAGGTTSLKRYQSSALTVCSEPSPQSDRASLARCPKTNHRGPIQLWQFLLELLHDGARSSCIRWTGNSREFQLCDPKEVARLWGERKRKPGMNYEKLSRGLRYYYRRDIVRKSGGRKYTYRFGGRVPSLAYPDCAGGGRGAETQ
How it was run: as §1

[8] = target: ETV1 (Homo sapiens, UniProt P50549 1-477)
Sequence of ETV1 (P50549 whole entry): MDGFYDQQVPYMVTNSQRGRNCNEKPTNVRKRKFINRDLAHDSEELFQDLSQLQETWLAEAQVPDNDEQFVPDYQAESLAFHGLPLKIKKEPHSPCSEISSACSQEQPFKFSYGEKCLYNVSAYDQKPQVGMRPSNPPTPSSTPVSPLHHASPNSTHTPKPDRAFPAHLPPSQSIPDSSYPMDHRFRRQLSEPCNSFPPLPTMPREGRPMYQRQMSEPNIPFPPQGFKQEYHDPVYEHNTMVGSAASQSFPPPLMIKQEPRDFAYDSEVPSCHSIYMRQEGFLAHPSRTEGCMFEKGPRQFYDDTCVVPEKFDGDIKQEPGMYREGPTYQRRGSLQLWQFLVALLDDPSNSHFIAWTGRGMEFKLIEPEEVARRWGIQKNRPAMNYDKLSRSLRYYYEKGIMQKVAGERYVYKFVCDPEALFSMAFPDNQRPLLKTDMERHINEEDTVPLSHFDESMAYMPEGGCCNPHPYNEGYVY
How it was run: as §1

[9] = target: T6, ERF (Homo sapiens, UniProt P50548 1-548)
T6 sequence: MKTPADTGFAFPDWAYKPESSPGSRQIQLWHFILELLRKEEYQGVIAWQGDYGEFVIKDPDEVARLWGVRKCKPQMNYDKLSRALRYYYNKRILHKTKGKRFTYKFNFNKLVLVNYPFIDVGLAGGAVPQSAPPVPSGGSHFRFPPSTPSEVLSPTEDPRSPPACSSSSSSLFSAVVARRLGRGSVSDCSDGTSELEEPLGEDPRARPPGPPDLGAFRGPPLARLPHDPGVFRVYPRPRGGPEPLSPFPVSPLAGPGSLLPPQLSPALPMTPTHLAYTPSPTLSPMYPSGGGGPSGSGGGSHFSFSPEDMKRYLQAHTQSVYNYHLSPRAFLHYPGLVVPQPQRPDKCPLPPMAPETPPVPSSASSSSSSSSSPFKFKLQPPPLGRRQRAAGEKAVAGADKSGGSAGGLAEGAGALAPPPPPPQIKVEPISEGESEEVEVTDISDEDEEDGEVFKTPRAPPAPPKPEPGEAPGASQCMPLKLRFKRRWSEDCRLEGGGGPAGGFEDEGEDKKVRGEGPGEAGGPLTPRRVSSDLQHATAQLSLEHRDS
How it was run: as §1

[10] = target: T7, ETV3L (Homo sapiens, UniProt Q6ZN32 1-361)
T7 sequence: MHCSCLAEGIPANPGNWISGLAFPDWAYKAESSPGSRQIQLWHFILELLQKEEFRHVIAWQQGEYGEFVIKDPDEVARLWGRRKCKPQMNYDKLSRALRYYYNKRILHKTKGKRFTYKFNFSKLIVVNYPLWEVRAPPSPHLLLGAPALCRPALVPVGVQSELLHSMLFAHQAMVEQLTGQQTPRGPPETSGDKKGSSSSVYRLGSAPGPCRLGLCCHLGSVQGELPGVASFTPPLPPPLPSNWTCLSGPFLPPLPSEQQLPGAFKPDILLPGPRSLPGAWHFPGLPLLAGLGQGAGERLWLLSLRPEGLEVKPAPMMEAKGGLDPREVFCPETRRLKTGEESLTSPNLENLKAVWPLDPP
How it was run: as §1

[11] = target: T8, ETS2 (Homo sapiens, UniProt P15036 1-469)
T8 sequence: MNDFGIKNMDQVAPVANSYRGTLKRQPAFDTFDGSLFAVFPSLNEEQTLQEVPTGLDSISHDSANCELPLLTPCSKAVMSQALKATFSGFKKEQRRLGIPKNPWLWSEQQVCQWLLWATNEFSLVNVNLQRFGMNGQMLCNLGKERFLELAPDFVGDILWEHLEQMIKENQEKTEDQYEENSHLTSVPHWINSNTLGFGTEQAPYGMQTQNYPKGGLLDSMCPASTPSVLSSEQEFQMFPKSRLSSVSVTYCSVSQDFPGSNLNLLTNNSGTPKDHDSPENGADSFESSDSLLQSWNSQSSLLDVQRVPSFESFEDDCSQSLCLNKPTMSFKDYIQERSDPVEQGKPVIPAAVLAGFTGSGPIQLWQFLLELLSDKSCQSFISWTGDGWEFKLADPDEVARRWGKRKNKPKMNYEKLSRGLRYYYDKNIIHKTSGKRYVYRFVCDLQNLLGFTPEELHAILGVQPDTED
How it was run: as §1

[12] = target: ETV6 (Homo sapiens, UniProt P41212 1-452)
Sequence of ETV6 (P41212 whole entry): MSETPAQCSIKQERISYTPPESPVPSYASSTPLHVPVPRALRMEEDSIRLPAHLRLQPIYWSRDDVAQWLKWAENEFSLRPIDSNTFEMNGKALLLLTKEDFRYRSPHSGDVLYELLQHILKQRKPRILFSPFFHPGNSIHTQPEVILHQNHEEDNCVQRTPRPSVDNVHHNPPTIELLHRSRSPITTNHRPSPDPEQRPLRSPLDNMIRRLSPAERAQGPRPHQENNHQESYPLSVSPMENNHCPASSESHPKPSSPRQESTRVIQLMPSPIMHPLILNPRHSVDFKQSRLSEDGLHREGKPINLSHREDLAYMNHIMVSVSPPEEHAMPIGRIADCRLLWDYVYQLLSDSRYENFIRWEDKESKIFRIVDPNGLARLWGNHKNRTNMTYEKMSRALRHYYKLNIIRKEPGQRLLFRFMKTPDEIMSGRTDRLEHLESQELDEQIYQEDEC
How it was run: as §1

[13] = target: T9, ELK3 (Homo sapiens, UniProt P41970 1-407)
T9 sequence: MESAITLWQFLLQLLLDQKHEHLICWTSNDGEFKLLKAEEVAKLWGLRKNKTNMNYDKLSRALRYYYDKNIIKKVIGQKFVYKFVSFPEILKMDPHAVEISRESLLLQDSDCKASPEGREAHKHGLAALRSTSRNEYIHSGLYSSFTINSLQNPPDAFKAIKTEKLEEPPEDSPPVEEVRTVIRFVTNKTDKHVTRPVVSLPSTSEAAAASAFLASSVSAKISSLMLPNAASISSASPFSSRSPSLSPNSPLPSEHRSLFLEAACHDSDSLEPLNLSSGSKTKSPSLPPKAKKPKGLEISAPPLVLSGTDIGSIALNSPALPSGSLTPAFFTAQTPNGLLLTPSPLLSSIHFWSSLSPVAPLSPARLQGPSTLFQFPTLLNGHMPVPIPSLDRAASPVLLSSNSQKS
How it was run: as §1

[14] = target: T10, ELK4 (Homo sapiens, UniProt P28324-2 1-405)
T10 sequence: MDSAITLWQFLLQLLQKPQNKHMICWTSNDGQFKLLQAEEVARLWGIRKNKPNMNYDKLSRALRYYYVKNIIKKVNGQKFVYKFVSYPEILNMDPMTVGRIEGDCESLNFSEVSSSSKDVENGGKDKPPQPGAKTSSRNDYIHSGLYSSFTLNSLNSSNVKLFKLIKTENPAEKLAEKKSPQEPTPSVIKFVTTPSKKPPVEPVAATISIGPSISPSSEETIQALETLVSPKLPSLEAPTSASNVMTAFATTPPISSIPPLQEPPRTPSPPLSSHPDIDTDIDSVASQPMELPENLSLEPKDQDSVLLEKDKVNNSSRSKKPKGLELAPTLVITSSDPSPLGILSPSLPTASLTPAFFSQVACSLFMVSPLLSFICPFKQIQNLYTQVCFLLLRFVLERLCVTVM
How it was run: as §1

Sequence | binding signal [1] | binding signal [2] | binding signal [3] | binding signal [4] | binding signal [5] | binding signal [6] | binding signal [7] | binding signal [8] | binding signal [9] | binding signal [10] | binding signal [11] | binding signal [12] | binding signal [13] | binding signal [14]
GCATCT | 1.03 fold enrichment (6-mer frequency, TF over GST control) | 1.02 fold enrichment (6-mer frequency, TF over GST control) | 1.03 fold enrichment (6-mer frequency, TF over GST control) | 1.02 fold enrichment (6-mer frequency, TF over GST control) | 1.06 fold enrichment (6-mer frequency, TF over GST control) | 1.02 fold enrichment (6-mer frequency, TF over GST control) | 1 fold enrichment (6-mer frequency, TF over GST control) | 1.09 fold enrichment (6-mer frequency, TF over GST control) | 1.04 fold enrichment (6-mer frequency, TF over GST control) | 1.05 fold enrichment (6-mer frequency, TF over GST control) | 1.04 fold enrichment (6-mer frequency, TF over GST control) | 1.01 fold enrichment (6-mer frequency, TF over GST control) | – | –
GGTCTG | 1.03 fold enrichment (6-mer frequency, TF over GST control) | 1.11 fold enrichment (6-mer frequency, TF over GST control) | 1.02 fold enrichment (6-mer frequency, TF over GST control) | – | – | 1 fold enrichment (6-mer frequency, TF over GST control) | 1.07 fold enrichment (6-mer frequency, TF over GST control) | 1.07 fold enrichment (6-mer frequency, TF over GST control) | 1.09 fold enrichment (6-mer frequency, TF over GST control) | – | – | 1.02 fold enrichment (6-mer frequency, TF over GST control) | 1.03 fold enrichment (6-mer frequency, TF over GST control) | 1.07 fold enrichment (6-mer frequency, TF over GST control)
